An excerpt weighted towards active compounds, which were near 12% of everything screened.
BAZ2B inh: qHTS Assay for Inhibitors of BAZ2B; Bromodomain adjacent to zinc finger domain protein 2B (Homo sapiens), Q9UIF8; AlphaScreen BAZ2B-H3K14Ac peptide displacement; Potency, µM (highest dose often 114 µM), for the others: at the highest dose activity change, negative = inhibition, usual class: inhibitors; 4.4% of 360,000 active; AID 504333, 2011; note: % is set by controls: 0 for no effect and ±100 for the full control effect; nearly all actives have a fitted effect of over 60% in size
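Compounds, titrated to a top concentration of 110 uM, were incubated 30 min at room temperature with preformed BAZ2B/acetyl-K14 H3 peptide complex (50 nM each). Proximity signal was measured by AlphaScreen after 20 min with beads.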
Sfp inh: qHTS Assay for Inhibitors of Bacillus subtilis Sfp phosphopantetheinyl transferase (PPTase) | Biochemical Sfp PPTase activity, qHTS | 4'-phosphopantetheinyl transferase ffp (Bacillus subtilis), Q9F4F7 | AID 1490, 2009 | Potency, µM, without a hit: largest response in the series, negative = inhibition, hits mostly inhibitors | 3.5% of 310,000 active;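 note: the enzyme is Sfp with the accession as filed and its product quenches rhodamine fluorescence; 0% = enzyme reaction without inhibitor and -100% = no enzyme wells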
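Buffer: 50 mM Hepes-Na pH 7.6, 10 mM MgCl2, 0.01% Nonidet P-40, 0.01% BSA. Enzyme 15 nM, pre-exposed to compound 15 min; substrates then added and fluorescence change tracked over 30 min.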
TDP1 inh: qHTS Assay for Inhibitors of Tyrosyl-DNA Phosphodiesterase (TDP1); Potency, µM (doses to about 130 µM), without a hit: top-dose activity change, negative = inhibition, most hits filed as inhibitors; recombinant TDP1, AlphaScreen DNA substrate cleavage; Tyrosyl-DNA phosphodiesterase 1 (Homo sapiens), Q9NUW8; 0.28% of 350,000 active; note: % is set by controls: 0 for no effect and ±100 for the full control effect; nearly all actives have a fitted effect of over 40% in size
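Enzyme-compound mixtures sat 15 min at room temperature, followed by a 5 min reaction with 15 nM final substrate and 10 min with AlphaScreen beads. Recombinant human Tdp1 was used at 1 nM final.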
JMJD2A Tudor inh: qHTS Assay for Inhibitors of JMJD2A-Tudor Domain; AlphaScreen JMJD2A-Tudor / H3K4me3 peptide binding; Potency, µM (series often up to 114 µM), for the others: at the highest dose activity change, negative = inhibition, most hits filed as inhibitors; 4.4% of 390,000 active; note: % is set by controls: 0 for no effect and ±100 for the full control effect; nearly all actives have a fitted effect of over 50% in size
HP1b binding inh: HTS for Inhibitors of HP1-beta Chromodomain Interactions with Methylated Histone Tails; Chromobox protein homolog 1 (Homo sapiens), P83916; AlphaScreen HP1-beta / biotin-H3K9me3 peptide binding; Potency, µM (highest dose often 114 µM), without a hit: at the highest dose activity change, negative = inhibition, usual class: inhibitors; 0.56% of 390,000 active; AID 540317, 2011; note: nearly all actives have a fitted effect of over 70% in size
Target sequence (P83916 whole entry, looked up): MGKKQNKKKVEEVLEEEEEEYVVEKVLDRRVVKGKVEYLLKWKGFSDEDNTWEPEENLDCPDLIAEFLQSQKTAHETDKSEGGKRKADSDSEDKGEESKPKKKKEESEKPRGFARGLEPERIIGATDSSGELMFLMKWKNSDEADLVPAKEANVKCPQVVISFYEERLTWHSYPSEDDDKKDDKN
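AlphaScreen: HP1-beta (50 nM) preformed 30 min with biotin-H3(1-18)K9me3 peptide (50 nM) in PBS pH 7.4, 0.01% Tween-20. Compound added for 30 min at RT, then streptavidin donor/nickel chelate acceptor beads (10 ug/mL) for 30 min.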
G9a inh: qHTS Assay for Inhibitors of Histone Lysine Methyltransferase G9a; G9a H3K9 monomethylation, AlphaScreen, 2 h; Potency, µM (titrated, usually from 102 µM), without a hit: at the top dose activity, negative = inhibition, hits mostly inhibitors; 8.8% of 350,000 active; AID 504332, 2011; note: % is set by controls: 0 for no effect and ±100 for the full control effect; nearly all actives have a fitted effect of over 75% in size
Target sequence (Q96KQ7 913-1193 limits assumed): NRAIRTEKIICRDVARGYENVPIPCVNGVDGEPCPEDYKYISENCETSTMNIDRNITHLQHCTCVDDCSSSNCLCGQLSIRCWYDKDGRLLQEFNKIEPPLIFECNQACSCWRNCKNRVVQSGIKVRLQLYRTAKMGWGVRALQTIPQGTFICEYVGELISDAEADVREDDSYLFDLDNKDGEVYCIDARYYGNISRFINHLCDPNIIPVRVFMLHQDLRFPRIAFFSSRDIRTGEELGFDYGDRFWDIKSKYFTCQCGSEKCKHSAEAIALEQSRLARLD
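G9a (20 nM) was preincubated 15 min with compound, then reacted 2 h at room temperature with 500 nM biotin-H3K9 peptide and 20 µM SAM. Monomethyl-H3K9 detected by AlphaScreen using anti-H3K9me1 antibody.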
* hit, by the source's call; ? = inconclusive; . = not tested or not shown; ! = not active in a repeat; [ ] = another dose, or the depositor's remark. Calls come from the whole dose curve; as a rule, active = well fitted curve in the direction sought with a large enough effect; inconclusive = small, poorly fitted or top-dose-only effect, or another doubt; inactive = no such curve, though single readings can be large; an effect the other way counts as inactive or inconclusive. Potency is the fitted concentration of half-maximal effect.

SMILES | BAZ2B inh | Sfp inh | TDP1 inh | JMJD2A Tudor inh | HP1b binding inh | G9a inh
Cc1sc(N)nc1-c1ccc(Oc2ccccc2)cc1 | 50µM* | 0% | 10% | ? | -20% | ?
Cc1ccc(-c2csc(/C(C#N)=C(\O)CN3CCN(C(=O)c4ccco4)CC3)n2)cc1 | ? | 15% | 5% | 79µM* | -17% | -47%[12.7 µM]
COc1ccc(-n2c(C)nnc2SCC(=O)N2CCOCC2)cc1 | 11% | 0% | 2% | -8% | 33% | .
COCCSc1ccccc1C(=O)N1CCN(Cc2ccccc2)CC1 | -10% | 11% | . | 2% | 54% | ?
COC(=O)C1=C(C)N(Cc2ccco2)C(=O)N[C@@H]1c1cccc(C(F)(F)F)c1 | ? | -4% | 7% | . | . | 89µM*
Cc1ccn2cc(CCNC(=O)CC3CCCCC3)nc2c1 | . | -16% | 0% | -19% | 16% | -23%
Oc1ccc(N=Nc2cccc(Cl)c2)cc1C=Nc1ccc(N2CCOCC2)cc1 | 7.9µM* | -4% | 5% | ? | ? | ?
Cc1ccc(/C=C/S(=O)(=O)NCC(=O)OCC(=O)Nc2ccc(C(=O)N(C)C)cc2)cc1 | 13% | . | 4% | -4% | 30% | 19%[12.7 µM]
CCc1ccc2oc(-c3ccc(OC)cc3)cc(=Nc3cccc(C(=O)O)c3)c2c1 | -38% | ? | 3% | 14µM* | -23% | ?
O=C(COC(=O)c1ccc(O)cc1O)Nc1ccc2ccccc2c1 | 8% | . | -7% | -22% | 20% | 17%[12.7 µM]
CCOc1ccc(NC(=O)Cn2c(=O)n(Cc3ccccc3)c(=O)c3c4c(sc32)CN(C(C)=O)CC4)cc1 | -13% | . | 6% | -12% | 30% | -20%[59 µM]
CCc1nnc(NC(=O)CSc2nc3c([nH]c4ccccc43)c(=O)n2-c2cc(C)cc(C)c2)s1 | 1% | . | 5% | -12% | 21%[57 µM] | 23%[59 µM]
CCCCCn1c(CN2CCN(c3cccc(Cl)c3)CC2)nc2c1c(=O)n(C)c(=O)n2C | ? | -14% | 4% | -35% | -8% | 45µM*
CCN(CC)S(=O)(=O)c1cc(-c2nnc(Nc3ccc(OC)c(C(N)=O)c3)c3ccccc23)ccc1C | -15% | . | 0%[12.3 µM] | -22% | 17% | -4%[59 µM]
CC1(C)CC[C@]2(C(=O)O)CC[C@]3(CO)C(=CCC4[C@@]5(C)C[C@H](O)[C@H](O)[C@@](C)(C(=O)O)C5CC[C@]43C)[C@@H]2C1 (stereo not given in full) | . | . | -1% | -16% | 36% | .
CC(NC(=O)c1ccc(Cn2cc([N+](=O)[O-])cn2)cc1)c1ccccc1 (stereo not given) | 8% | 3% | 3% | 50µM* | 9% | -9%[59 µM]
COc1ccc(NC(=O)c2noc3c2CCC3)cc1 | 45µM* | 8% | 14µM* | 56µM* | ? | ?
O=C(CN1C(=O)C2CC=CCC2C1=O)Nc1nc2ccccc2s1 (stereo not given) | 2% | 0% | 8% | -13% | 25% | 8%
O=[N+]([O-])c1cccc(-c2csc(Nc3ccccc3)n2)c1 | ? | -14% | 11% | ? | -25% | 40µM*
COc1cccc(/C=N/NC(=O)c2ccc3nc[nH]c3c2)c1O | ? | 30% | . | -7%[11.4 µM] | 73% | 14%
O=C(CN1CCOCC1)Nc1ccc2c(c1)OCCO2 | 50µM* | ? | 0% | 32µM* | ? | 20µM*
CCC(C)NS(=O)(=O)c1cccs1 (stereo not given) | -1% | 11% | 2% | 19% | 36% | 5%[12.7 µM]
Cc1cccc(-c2n[nH]c(=S)n2/N=C/c2ccco2)c1 | -26% | -25% | 12% | 7.9µM* | 7% | .
COC(=O)CSc1nnc(-c2sc3ccccc3c2Cl)o1 | -15% | -12% | -5% | 10% | 51% | 13µM*
CCOc1ccc(-n2c(CC)nc3c(cnn3-c3ccc(Cl)cc3)c2=O)cc1 | . | . | 0% | -15% | 32% | 11%[59 µM]
SMILES | BAZ2B inh | Sfp inh | TDP1 inh | JMJD2A Tudor inh | HP1b binding inh | G9a inh
CCOc1cc(N2CCOCC2)c(OCC)cc1NC(=O)COC(=O)CCOc1ccc(C(C)(C)C)cc1 | 35µM* | . | 11% | 20µM* | ? | 4%[0.501 µM]
Cc1ccnc(NS(=O)(=O)c2ccc(NC(=O)Cc3cccs3)cc2)n1 | 50µM* | 2% | -10% | 32µM* | -33% | 5%[12.7 µM]
O=C1SCCC1NS(=O)(=O)c1ccc([N+](=O)[O-])cc1 (stereo not given) | ? | 14% | . | -16% | 3% | 50µM*
CCOc1ccccc1CN(Cc1ccco1)S(=O)(=O)c1ccc(-n2cnnn2)c(OC)c1 | -2% | 9% | 6% | -33% | -1% | 8.9µM*
COc1ccc(CN2CCN(CCCc3ccccc3)C(CCO)C2)c(OC)c1 (stereo not given) | 0% | -1% | . | -23% | 16% | 12%
NC(=O)Nc1ccc(Nc2ccccc2)cc1 | ? | -20% | 5% | -35% | -9% | 56µM*
CCc1ccc(/C(C)=N/NC(=O)c2ccccn2)cc1 | -9% | -4% | 6% | -13% | 40% | 10%
CCOC(=O)N1CCN(S(=O)(=O)c2ccc(C(=O)N(CCCN(C)C)c3nc4ccc(OC)cc4s3)cc2)CC1 | -18% | -6% | 6% | -17% | 10% | ?
Cc1ccc2oc(=O)n(Cc3ccccc3OC(C)C)c2c1 | 71% | -15% | -3% | 54% | 134% | 57%[59 µM]
Cc1nc2[nH]c(=O)n(O)c(=O)c2s1 | . | . | . | 7.9µM* | 8% | .
Cc1ccc(C(=O)Nc2nc(-c3ccccn3)cs2)cc1S(=O)(=O)N1CCOCC1 | 25µM* | . | 4% | -96% | -30% | ?
O=C1c2[nH]nc(-c3ccc(F)cc3)c2C(c2ccccc2F)N1c1ccccc1 (stereo not given) | 0% | . | . | -2% | 20% | ?
CSc1ccc(CCNC(=O)Cn2ccc3cc(S(=O)(=O)N4CCCCCC4)ccc32)cc1 | -20% | . | 0% | 0% | 21% | -25%[59 µM]
COc1cc(-c2nnc3sc(Cc4ccccc4)nn23)cc(OC)c1OC | -30% | -15% | 3% | ? | ? | 35µM*
CCN(C(=O)CSc1nnc(-c2cc(OC)c(OC)c(OC)c2)o1)c1ccccc1 | 56µM* | . | . | ? | 16% | -45%[59 µM]
O=C(Nc1ccccc1)c1ccc(-c2ccccc2)s1 | . | -2% | 7% | -4% | 36% | ?
CCCCCCOC(=O)C1=C(C)NC(=O)NC1c1ccc2c(c1)OCO2 (stereo not given) | -20% | 13% | 5% | -15% | 26% | -2%
